# Laboratory results published in PubChem BioAssay (NCATS).
# Results filed as inconclusive are left out. Where a call stands in place of a potency, no number is given. Calls of active or inactive are those of the source. The call rests on the fitted dose curve; in most records, active means well fitted curve in the direction sought with a large enough effect; inconclusive means small, poorly fitted or top-dose-only effect, or another doubt; inactive means no such curve, though single readings can be large; an effect the other way counts as inactive or inconclusive.
# How the values were obtained:
# [1] = target: Rap guanine nucleotide exchange factor 4 (Homo sapiens) (UniProt Q8WZA2); assay: Confirmatory qHTS for antagonist of cAMP-regulated guanine nucleotide exchange factor 4 (EPAC2) (AID 1645885); further: potency means the concentration at half of the fitted maximal effect; nearly all actives have a fitted effect of over 25% in size
# Chain of Rap guanine nucleotide exchange factor 4 (Homo sapiens) (Q8WZA2 whole entry, looked up): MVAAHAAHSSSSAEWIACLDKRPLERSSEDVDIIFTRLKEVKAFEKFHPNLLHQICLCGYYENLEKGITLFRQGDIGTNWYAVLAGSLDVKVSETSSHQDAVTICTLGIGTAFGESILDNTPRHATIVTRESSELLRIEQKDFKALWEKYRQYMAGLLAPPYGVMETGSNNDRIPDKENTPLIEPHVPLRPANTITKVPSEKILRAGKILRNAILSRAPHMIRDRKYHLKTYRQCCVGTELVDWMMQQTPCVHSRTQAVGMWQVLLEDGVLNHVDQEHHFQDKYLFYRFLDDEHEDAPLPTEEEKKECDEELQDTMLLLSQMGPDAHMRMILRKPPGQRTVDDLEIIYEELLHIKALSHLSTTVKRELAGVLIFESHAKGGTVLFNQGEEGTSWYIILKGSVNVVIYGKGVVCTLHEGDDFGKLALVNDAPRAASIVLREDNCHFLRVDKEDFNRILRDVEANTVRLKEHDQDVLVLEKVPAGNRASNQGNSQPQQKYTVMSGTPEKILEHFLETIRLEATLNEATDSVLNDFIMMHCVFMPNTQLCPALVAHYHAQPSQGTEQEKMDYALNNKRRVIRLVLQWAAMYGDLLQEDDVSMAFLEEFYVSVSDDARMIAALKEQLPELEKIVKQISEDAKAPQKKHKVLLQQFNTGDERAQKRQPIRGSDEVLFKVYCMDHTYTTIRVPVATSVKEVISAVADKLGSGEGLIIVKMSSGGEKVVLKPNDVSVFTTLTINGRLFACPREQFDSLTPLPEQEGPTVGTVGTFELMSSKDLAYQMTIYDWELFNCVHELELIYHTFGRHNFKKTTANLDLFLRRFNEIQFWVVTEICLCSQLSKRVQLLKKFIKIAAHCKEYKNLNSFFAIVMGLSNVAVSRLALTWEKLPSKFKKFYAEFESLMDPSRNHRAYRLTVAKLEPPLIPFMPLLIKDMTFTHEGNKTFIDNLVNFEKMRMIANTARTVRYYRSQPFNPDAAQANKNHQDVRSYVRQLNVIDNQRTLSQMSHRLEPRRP
# [2] = target: Glutathione peroxidase 1 (Homo sapiens) (UniProt P07203); assay: Primary qHTS Assay for Inhibitors of Recombinant Selenoprotein Glutathione Peroxidase 1 (GPX1) (AID 1845191); further: nearly all actives have a fitted effect of over 65% in size; further: potency means the concentration at half of the fitted maximal effect
# Chain of Glutathione peroxidase 1 (Homo sapiens) (P07203 whole entry, looked up): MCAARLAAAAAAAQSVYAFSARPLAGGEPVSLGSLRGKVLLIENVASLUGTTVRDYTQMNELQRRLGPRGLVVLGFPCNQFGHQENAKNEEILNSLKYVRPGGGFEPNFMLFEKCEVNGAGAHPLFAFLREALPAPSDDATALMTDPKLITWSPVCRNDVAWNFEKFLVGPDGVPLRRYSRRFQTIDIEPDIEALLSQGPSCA
# Method in brief: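 NADPH consumption tracked by fluorescence at 340/450 nm between t=0 and t=15 min, room temperature. Final mix: 10 nM GPX1, 100 nM glutathione reductase, 1 mM GSH, 0.5 mM NADPH, 0.5 mM cumene hydroperoxide, 0.01% BSA; 30 min compound–enzyme preincubation.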
# [3] = target: Phospholipid hydroperoxide glutathione peroxidase GPX4 (Homo sapiens) (UniProt P36969); assay: Primary qHTS Assay for Inhibitors of Recombinant Selenoprotein Glutathione Peroxidase 4 (GPX4) (AID 1845192); further: nearly all actives have a fitted effect of over 65% in size; further: potency means the concentration at half of the fitted maximal effect
# Chain of Phospholipid hydroperoxide glutathione peroxidase GPX4 (Homo sapiens) (P36969 whole entry, looked up): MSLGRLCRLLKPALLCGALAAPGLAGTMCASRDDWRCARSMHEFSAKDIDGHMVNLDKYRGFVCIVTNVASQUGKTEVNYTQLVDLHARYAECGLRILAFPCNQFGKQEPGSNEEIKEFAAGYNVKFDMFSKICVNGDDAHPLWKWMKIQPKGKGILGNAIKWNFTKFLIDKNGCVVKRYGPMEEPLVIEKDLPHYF
# Method in brief: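 NADPH consumption followed by fluorescence at 340/450 nm, t=0 and after 15 min at room temperature. Reaction started with cumene hydroperoxide (0.5 mM final) after 30 min compound–GPX4 preincubation; final 200 nM GPX4, 100 nM GR, 1 mM GSH, 0.5 mM NADPH.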
# [4] = target: Catechol O-methyltransferase (Homo sapiens) (UniProt P21964); assay: Confirmatory Screen for Target Class Profiling of Small Molecule Inhibitors of Methyltransferases (AID 1745852); conditions: MTase-Glo luminescence, SAH detection, recombinant enzyme; measured here: COMT max response; stronger effect = lower value
# Chain of Catechol O-methyltransferase (Homo sapiens) (P21964 whole entry, looked up): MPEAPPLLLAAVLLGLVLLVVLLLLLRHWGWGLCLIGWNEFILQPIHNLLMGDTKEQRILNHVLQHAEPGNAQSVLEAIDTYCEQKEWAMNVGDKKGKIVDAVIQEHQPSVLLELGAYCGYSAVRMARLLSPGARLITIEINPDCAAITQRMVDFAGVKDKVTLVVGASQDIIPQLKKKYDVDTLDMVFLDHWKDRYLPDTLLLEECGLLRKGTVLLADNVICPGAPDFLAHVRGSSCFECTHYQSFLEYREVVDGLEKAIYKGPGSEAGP
# [5] = target: Guanidinoacetate N-methyltransferase (Homo sapiens) (UniProt Q14353); assay: as above; conditions: MTase-Glo luminescence, SAH detection, recombinant enzyme; at 57.3 µM (top of the series)
# [6] = target: Nicotinamide N-methyltransferase (Homo sapiens) (UniProt P40261); assay: as above; conditions: MTase-Glo luminescence, SAH detection, recombinant enzyme; measured here: NNMT max response; stronger effect = lower value
# Chain of Nicotinamide N-methyltransferase (Homo sapiens) (P40261 whole entry, looked up): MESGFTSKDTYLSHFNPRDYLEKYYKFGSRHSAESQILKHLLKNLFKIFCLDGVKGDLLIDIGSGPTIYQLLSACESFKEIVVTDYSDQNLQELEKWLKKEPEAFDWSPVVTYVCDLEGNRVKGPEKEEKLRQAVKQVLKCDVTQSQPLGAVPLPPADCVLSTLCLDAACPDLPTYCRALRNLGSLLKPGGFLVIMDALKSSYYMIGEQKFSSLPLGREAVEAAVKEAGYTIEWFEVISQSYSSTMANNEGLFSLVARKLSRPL
# [7] = target: Phenylethanolamine N-methyltransferase (Homo sapiens) (UniProt P11086); assay: as above; conditions: MTase-Glo luminescence, SAH detection, recombinant enzyme; measured here: PNMT max response; stronger effect = lower value
# Chain of Phenylethanolamine N-methyltransferase (Homo sapiens) (P11086 whole entry, looked up): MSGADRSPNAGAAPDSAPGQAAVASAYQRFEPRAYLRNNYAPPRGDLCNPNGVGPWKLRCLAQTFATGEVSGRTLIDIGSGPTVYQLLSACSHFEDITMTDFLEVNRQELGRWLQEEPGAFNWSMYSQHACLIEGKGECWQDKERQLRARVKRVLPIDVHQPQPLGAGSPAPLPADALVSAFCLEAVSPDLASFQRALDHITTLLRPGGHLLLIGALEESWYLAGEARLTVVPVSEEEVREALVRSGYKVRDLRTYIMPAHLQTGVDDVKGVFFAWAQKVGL
# [8] = target: Luciferin 4-monooxygenase (Photinus pyralis) (UniProt P08659); assay: Primary firefly luciferase (FLuc) qHTS assay for identification of artifact compounds. (AID 1845220); further: nearly all actives have a fitted effect of over 60% in size
# Method in brief: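 Cell-free, 1536-well qHTS. Buffer pH 7.6 with 0.01% Tween-20 and 0.05% BSA; 10 uM D-luciferin, 10 uM ATP; 10 nM P. pyralis luciferase; luminescence after 5 min.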
# [9] = Primary fluorescence-based thiol-reactive (MSTI) qHTS assay for identification of artifact compounds. (AID 1845221);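 further: thiol-reactive compounds lower the probe fluorescence signal; nearly all actives have a fitted effect of over 65% in size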
# Method in brief: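 MSTI probe at 4 uM final in 2% DMSO/PBS pH 7.4; compounds, 1 h at room temperature in dark. Fluorescence Ex/Em 525/598 nm, normalised to Acetyl-MSTI and MSTI, fitted to 4-parameter Hill.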
# [10] = tested on: Nanoluciferase (engineered Oplophorus gracilirostris luciferase); assay: Primary Nanoluciferase (NLuc) qHTS assay for identification of artifact compounds. (AID 1845222)
# Method in brief: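 Compounds are pinned into diluted (1:55) conditioned medium of NLuc-expressing S16 cells and held 15 min at room temperature protected from light. Nano-Glo substrate follows, and luminescence is read 5 min later.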
# [11] = Primary redox qHTS assay for identification of artifact compounds. (AID 1845223)
# Method in brief: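 Redox-cycling detection via DTT (250 uM final) oxidation coupled to Amplex Red (25 uM)/HRP (250 mU/mL) in HBSS. 15 min preincubation plus 30 min after DTT, room temperature. Ex/Em 525/598 nm; 4-parameter Hill fit against DMSO and 10 uM DA3003.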
# [12] = NCATS anti-infectives library activity on HEK293 viability as a counter-qHTS vs the C. elegans viability qHTS (AID 1745854)
# Method in brief: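 Cytotoxicity counter-screen to a worm viability qHTS: CellTiter-Glo luminescence read 10 min after reagent addition. Compounds (final up to 41.7 uM, a 1:5 dilution series) incubated 24 hr at 37C with 1,500 HEK293 cells per well; digitonin control.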
structure (smiles),measurement,setting,value
O=C(Nc1ccc(S(=O)(=O)N2CCOCC2)cc1)c1cc(Cl)ccc1NS(=O)(=O)c1ccc(Cl)s1,Potency,[1],24.8 µM (active)
same,Potency,[2],inactive
COc1cc(C(=O)NC2CCCNC2)cc(OC)c1OC (stereo unspecified),Potency,[2],12.8 µM (active)
CCC(=O)O[C@H]1[C@H](O[C@@H]2[C@@H](C)[C@H](O[C@H]3C[C@@](C)(OC)[C@@H](O)[C@H](C)O3)[C@@H](C)C(=O)O[C@H](CC)[C@@](C)(O)[C@H](O)[C@@H](C)C(=O)[C@H](C)C[C@@]2(C)O)O[C@H](C)C[C@@H]1N(C)C,Potency,[1],17.5 µM (active)
same,Potency,[2],inactive
same,Potency,[3],inactive
Nc1c(NC/C=C\COc2cc(CN3CCCCC3)ccn2)c(=O)c1=O,activity,[4],-6.1%
same,"activity change, negative = inhibition",[5],2.26%
same,activity,[6],-13.9%
same,activity,[7],-8.61%
same,Potency,[2],inactive
same,Potency,[8],inactive
same,Potency,[9],inactive
same,Potency,[10],inactive
same,outcome,[11],inactive
OCCc1ccccc1,Potency,[12],inactive
same,Potency,[2],inactive
same,Potency,[3],inactive
O=c1[nH]c(=O)n([C@H]2O[C@H](CO)[C@@H](O)[C@@H]2O)cc1/C=C\Br,Potency,[2],inactive
COc1c(C)c2c(c(O)c1C/C=C(\C)CCC(=O)OCCN1CCOCC1)C(=O)OC2,Potency,[12],inactive
same,Potency,[2],inactive
same,Potency,[3],inactive
O=C1NC2CCCCN2C12CCN(CCCN1c3ccccc3CCc3ccc(Cl)cc31)CC2 (stereo unspecified),activity,[4],-2.76%
same,"activity change, negative = inhibition",[5],1.64%
same,activity,[6],-29.7%
same,activity,[7],-1.01%
same,Potency,[2],inactive
same,Potency,[3],inactive
same,Potency,[8],inactive
same,Potency,[9],inactive
same,Potency,[10],inactive
CCC1=C[C@@H]2CN(C1)Cc1c([nH]c3ccccc13)[C@@](C(=O)OC)(c1cc3c(cc1OC)N(C)[C@H]1[C@@](O)(C(=O)OC)[C@H](OC(C)=O)[C@]4(CC)C=CCN5CC[C@]31[C@@H]54)C2,Potency,[2],inactive
same,Potency,[3],inactive
C/C(=C(/OCCOc1ccc(Cl)cc1)c1ccc(Cl)cc1Cl)n1ccnc1,Potency,[2],inactive
same,Potency,[3],inactive
O=C1NC(c2ccccc2)(c2ccccc2)C(=O)N1COP(=O)(O)O,Potency,[2],inactive
same,Potency,[3],inactive
CCN(CC)CCNC(=O)c1ccc(NS(C)(=O)=O)cc1,Potency,[2],inactive
same,Potency,[3],inactive
CCC(C(=O)OCCN1CCOC(c2ccccc2)C1C)c1ccccc1 (stereo unspecified),Potency,[2],inactive
same,Potency,[3],inactive
C1N2CN3CN1CN(C2)C3,Potency,[2],inactive
same,Potency,[3],inactive
CC(C)(C)C(O)/C=C/c1ccc2c(c1)OCO2 (stereo unspecified),Potency,[2],inactive
same,Potency,[3],inactive
CN1C(CSCC(F)(F)F)Nc2cc(Cl)c(S(N)(=O)=O)cc2S1(=O)=O (stereo unspecified),Potency,[2],inactive
same,Potency,[3],inactive
O=C(O)/C=C(\CC(=O)O)C(=O)O,Potency,[2],inactive
same,Potency,[3],inactive
O=C(CS(=O)Cc1ccco1)NC/C=C\COc1cc(CN2CCCCC2)ccn1 (stereo unspecified),Potency,[2],18 µM (active)
same,Potency,[3],inactive
CCC(=O)O[C@]1(C(=O)COC)[C@@H](C)C[C@H]2[C@@H]3CCC4=CC(=O)C=C[C@]4(C)C3(F)[C@@H](O)C[C@@]21C (stereo partly specified),Potency,[2],inactive
same,Potency,[3],inactive
CC(C)(Oc1ccc(Cl)cc1)C(=O)OCCCOC(=O)C(C)(C)Oc1ccc(Cl)cc1,Potency,[2],inactive
same,Potency,[3],inactive
O=C(O)C(=O)Nc1cccc(-c2nn[nH]n2)c1,Potency,[2],inactive
same,Potency,[3],inactive
Cc1cccc(C)c1NC(=O)c1cc(S(N)(=O)=O)c(Cl)cc1O,Potency,[2],inactive
same,Potency,[3],inactive
NCC[C@H](O)C(=O)N[C@@H]1C[C@H](N)[C@@H](O[C@H]2O[C@H](CN)[C@@H](O)[C@H](O)[C@@H]2O)[C@H](O)[C@@H]1O[C@H]1O[C@H](CO)[C@@H](O)[C@H](N)[C@@H]1O,"activity, negative = inhibition",[2],-13.8% [at 0.4 µM] (inactive)
same,"activity change, negative = inhibition",[3],-16.2% [at 0.409 µM] (inactive)
C[C@@H]1CCC[C@H](C)N1CCCC(O)(c1ccccc1)c1ccccn1 (stereo partly specified),Potency,[2],inactive
same,Potency,[3],inactive
OCCOCCN1CCN(C(c2ccccc2)c2ccc(Cl)cc2)CC1 (stereo unspecified),Potency,[2],inactive
same,Potency,[3],inactive
O=C(c1ccccc1)c1ccccc1,Potency,[2],inactive
same,Potency,[3],inactive
O=[N+]([O-])c1cncn1CCN1CCOCC1,Potency,[2],inactive
same,Potency,[3],inactive
NS(=O)(=O)c1cc(C(=O)NN2C[C@H]3[C@H]4CCC(C4)[C@H]3C2)ccc1Cl,Potency,[2],inactive
same,Potency,[3],inactive
O=C(OCC(COC(=O)c1cccnc1)(COC(=O)c1cccnc1)COC(=O)c1cccnc1)c1cccnc1,Potency,[2],inactive
same,Potency,[3],inactive
CCOC(=O)OCC/C(SC(=O)OCC)=C(\C)N(C=O)Cc1cnc(C)nc1N,Potency,[2],inactive
same,Potency,[3],inactive
CCOc1ccc(NS(=O)(=O)c2ccc(N)cc2)nn1,Potency,[2],inactive
same,Potency,[3],inactive
O=C(Nc1ccc(Cl)cc1)Nc1ccc(Cl)c(Cl)c1,Potency,[2],inactive
same,Potency,[3],inactive
NS(=O)(=O)c1cc2c(cc1Cl)CN(C1CCCCC1)C2=O,Potency,[2],inactive
same,Potency,[3],inactive
CC(=O)OCC(=O)[C@@]1(O)[C@H](OC(C)=O)C[C@H]2[C@@H]3CCC4=CC(=O)C=C[C@]4(C)[C@@]3(F)[C@@H](O)C[C@@]21C,Potency,[2],inactive
same,Potency,[3],inactive
O=C(CCOCCOCCOCCOCCC(=O)Nc1c(I)cc(I)c(C(=O)O)c1I)Nc1c(I)cc(I)c(C(=O)O)c1I,Potency,[2],inactive
same,Potency,[3],inactive
Cc1oc(=O)oc1COC(=O)[C@@H]1N2C(=O)[C@@H](NC(=O)[C@H](N)c3ccccc3)[C@H]2SC1(C)C,Potency,[2],inactive
same,Potency,[3],inactive
CCCCC(O)/C=C(C)/C=C/C=C/C(=O)N1CCCC1=O (stereo unspecified),Potency,[2],inactive
same,Potency,[3],inactive
CC(C)=CCC/C(C)=C/CC/C(C)=C/C(=O)OCC(=O)[C@@]1(O)CC[C@H]2[C@@H]3CCC4=CC(=O)C=C[C@]4(C)[C@H]3[C@@H](O)C[C@@]21C,Potency,[2],inactive
same,Potency,[3],inactive
CN1C(=O)CC(C)(c2ccccc2)C1=O (stereo unspecified),Potency,[2],inactive
same,Potency,[3],inactive
O=C(CO)[C@@H](O)[C@H](O)[C@@H](O)CO,Potency,[2],inactive
same,Potency,[3],inactive
COc1c(N2C[C@@H]3CCCN[C@@H]3C2)c(F)cc2c(=O)c(C(=O)O)cn(C3CC3)c12,Potency,[2],14.3 µM (active)
same,Potency,[3],11.2 µM (active)
Cc1c(F)cc2c(=O)c(C(=O)O)cn3c2c1CCC3C (stereo unspecified),Potency,[2],inactive
same,Potency,[3],inactive
CCCCCCOC(=O)NC(=N)c1ccc(NCc2nc3cc(C(=O)N(CCC(=O)OCC)c4ccccn4)ccc3n2C)cc1,Potency,[2],inactive
same,Potency,[3],inactive
